The source of these data is PubChem BioAssay (NCI).

Compounds without any hit were thinned out: in the full panel of roughly 83,000, 20% have a hit.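 Activity criterion: percent growth below 10, measured after cells in 96-well plates were exposed to a single compound concentration for 48 hours.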 The source made the active and inactive calls.

In this test the test system is MDA-MB-468 breast. The test is described as follows: NCI-60 one-dose screen, 48 h (100 = growth as untreated, 0 = no growth, -100 = all killed). The settings on record: 10 µM unless noted.
Turning to `O=[N+]([O-])c1cccc2cc(S(=O)(=O)O)ccc12`, the growth was 112% (inactive).

Take `Cc1cc2nc(C(Cl)Cl)nc(-c3ccc(Cl)cc3)n2n1`: the growth is -47.3% (active).

Take `O=C1C(c2c(O)[nH]c3ncccc23)=Nc2ccccc21`: the growth is 42.6% (inactive).

For the compound `C[C@@H]1N=C(c2ccc(Cl)cc2Cl)Nc2nc3ccccn3c2C1=O`, the growth is 53.9% (inactive).

Turning to `CN(C)CCC(=O)c1ccc([N+](=O)[O-])cc1`, the growth was 86.5% (inactive).

In the case of `CC1(C)N=C(N)N=C(N)N1c1cccc(CN)c1`, the growth was 84.8% (inactive).

For the compound `CCC(=O)C1C(=O)c2ccccc2C1=O`, the growth is 115% (inactive).

On to `Cc1ccc2nc(NC(=O)CSC(=S)N3CCN(c4ccccc4)CC3)sc2c1`, for which the growth is 101% (inactive).

For the compound `COc1ccc(C(=O)Nc2nc(-c3ccc(Cl)cc3)cs2)cc1`, the growth was 95.9% (inactive).

Take `O=C1NC(=O)c2c1c1c3ccccc3ccc1c1[nH]c3ccc(Br)cc3c21`: the growth was -12.5% (active).

`CC(C)=C[C@@H]1c2c(c3ccccc3n(C)c2=O)O[C@H]2c3c(c4ccccc4n(C)c3=O)OC(C)(C)[C@@H]12`: the growth is 61.4% (inactive).

As for `Cc1cc(C(O)CN(C)C)cc2c1ccc1cc(C(C)C)ccc12` (configuration not stated), the growth was -88.6% (active).

Take `C/C(=C\c1ccc([N+](=O)[O-])cc1)C(=O)O`: the growth is 116% (inactive).

For `NC(=O)c1ccc[n+](CC(=O)N2CCN(c3cc4c(cc3F)c(=O)c(C(=O)O)cn4C3CC3)CC2)c1`, the growth was 87.2% (inactive).

With `COc1cc(NCC(O)CN(CC(C)C)C2CCCC2)c2ncccc2c1` (configuration not stated), the growth is -13.4% (active).

With `COc1cc(C(=O)NC(=S)NCc2ccncc2)cc(OC)c1OC`, the growth was 94.2% (inactive).

As for `O=C(O)c1[nH]c(=O)[nH]c(=O)c1[N+](=O)[O-]`, the growth was 109% (inactive).

As for `COc1cccc(-c2nn(-c3ccccc3)cc2-c2ccnc(NCCNC(=O)Nc3cccc(C(F)(F)F)c3)c2)c1`, the growth was 15.5% (inactive).

In the case of `N=C(N)c1ccc(-c2ccc(-c3ccc(F)cc3)o2)o1`, the growth is 5.37% (active).

Regarding `O=C(NCc1cccc(C(F)(F)F)c1)[C@H](CCC(=O)N1CCN(C2CCCCC2)CC1)N1C(=O)[C@@H](N2C(=O)OC[C@@H]2c2ccccc2)[C@H]1/C(Cl)=C/c1ccccc1`, the growth was -5.16% (active).

Take `CCOC(=O)/C=C1\S/C(=N\Nc2ccc([N+](=O)[O-])cc2[N+](=O)[O-])N(Cc2ccccc2)C1=O`: the growth was 84.2% (inactive).

Take `COc1cc2c(c(OC)c1OC)-c1ccc(NN(C(=O)c3ccccc3)C(=O)c3ccccc3)c(=O)cc1[C@@H](NC(C)=O)CC2` (tested in a mixture with another compound): the growth was 19.5% (inactive).

Turning to `O=C(Nc1ccc(-c2ccc3c(c2)NC(=O)/C3=C\c2ccc[nH]2)cc1)NC1CC1`, the growth was -4.36% (active).

In the case of `CC1C(C)N(C(=O)CCl)c2ccccc2N1C(=O)CCl` (configuration not stated), the growth is -69% (active).

`COc1ccc(NC2=C(Cl)C(=O)c3nc(C)ccc3C2=O)cc1OC`: the growth is 58.1% (inactive).

Turning to `C[C@@H]1CC[C@H]2[C@@H](C)C(O)O[C@@H]3O[C@]4(C)CC[C@@H]1[C@]32OO4` (some centres not stated), the growth was 27.7% (inactive).

`Cc1ccc(C(=O)Nc2ccc(CNCCN3CCOCC3)c(C(F)(F)F)c2)cc1C#Cc1cnc2cccnn12`: the growth is -21% (active).

Take `O=C1NC(=O)C(c2cnc3ccccn23)=C1c1cn2c3c(cc(F)cc13)CN(C(=O)N1CCCCC1)CC2`: the growth was 47.6% (inactive).

As for `CCOC(=O)CSc1c(-c2ccccc2)c2cc(Cl)ccc2[nH]c1=O`, the growth was 98% (inactive).

With `COc1ccc(S(=O)(=O)NCCCNc2nccc(-c3cn(C(C)(C)C)nc3-c3ccc(Cl)c(OC)c3)n2)cc1`, the growth is 76.8% (inactive).

As to `COc1cc(N2C(=O)[C@H](Cl)C2c2ccc(SC)cc2)cc(OC)c1OC` (some centres not stated), the growth is -9.26% (active).

With `COc1ccc(/C=C(\C#N)c2cc3ccccc3n2C(C)=O)cc1`, the growth was 58.8% (inactive).

Take `CC(C)c1ccc(C(=O)Nc2sc3cc(O)ccc3c2C#N)cc1`: the growth was 12.5% (inactive).

For the compound `Clc1ccc(C2=NN(c3ccccc3)[C@H](c3cn(-c4ccccc4)nc3-c3ccccc3)C2)cc1`, the growth is 109% (inactive).

As to `CS(=O)(=O)Nc1cc(-c2ccc3ncc(C#N)c(Nc4ccc(F)c(Cl)c4)c3c2)cnc1Cl`, the growth is -48.7% (active).

Turning to `O=C(Nc1nc(-c2ccc(Cl)cc2)cs1)c1cc(-c2ccc(Br)cc2)nc2ccc(Cl)cc12`, the growth was 98.7% (inactive).

For `COc1ccc2c(c1)-c1c(c3cc(OC)ccc3n(CCN(C)C)c1=O)C2=O`, the growth was 46% (inactive).
